Assay results: PubChem BioAssay (NCATS)
Records with an inconclusive call do not appear. Active and inactive are the calls of the source. Calls follow the shape of the dose curve; as a rule, active = well fitted cell-killing curve with a large enough effect; inconclusive = small, poorly fitted or top-dose-only effect; inactive = no such curve, though single readings can be large or run the other way. Non-standard residues stand in square brackets, D forms with d. Residues, ends and D or L forms follow the SMILES beside them. *: point of attachment. Nva = CCC[C@H](N)C(=O)O; Cbz = O=C(OCc1ccccc1)*
Potency is read from the fitted curve at half-maximal effect.

Test: qHTS of pediatric cancer cell lines to identify multiple opportunities for drug repurposing: Confirmatory screen for U-2 OS cells (AID 1347122); also: nearly all actives have a fitted effect of over 65% in size
Settings: U-2 OS osteosarcoma cell viability; series mostly up to 45.9 µM
Excerpt: Drug repurposing or repositioning has been offered as a strategy for drug development in oncology programs. This approach has special potential for childhood cancers and other rare or orphan diseases, where the expected return on new drug development has been a disincentive to pharmaceuticals.
In this project we exploit the poly-pharmacology of drugs to discover new indications via phenotypic screening of a panel of 19 well-characterized cell lines derived from solid tumors seen in children and adolescents. The goal is to identify approved drugs with previously unrecognized anticancer properties that has the potential to reveal new mechanisms and biological processes involved in carcinogenesis or drug resistance. We employed a titration-based paradigm (quantitative high-throughput screening or qHTS), where all compounds were tested at multiple concentrations for their effect on cell viability. Concentration-response curves (CRCs) were derived directly from the primary screen, and both potency and efficacy values were used to identify compounds with robust bioactivity profiles. We screened the NIH Chemical Genomics Center (NCGC) Pharmaceutical Collection (NPC) and Mechanism Interrogation Plate (MIPE) small molecule collections of approved and investigational compounds against these cell lines; and measured metabolically active cells after 48 hours of compound treatment as a proxy for cell viability.
Assay Submitter: Nathalia J. Martinez, National Center for Advancing Translational Sciences, National Institutes of Health, Rockville, MD, USA; email: natalia.martinez@nih.gov
[1] Shen, M et al. Quantitative high-throughput phenotypic screening of pediatric cancer cell lines identifies multiple opportunities for drug repurposing. Oncotarget 2017 Dec 19;9(4):4758-4772. PMID 29435139.
The cells were obtained from University of North Carolina (UNC), Pediatric Preclinical Testing Program (PPT), and Coriell Institute (CI).
qHTS cell viability assay:
Cells were assayed in growth media at a density of 500-1,000 cells/well. Five microliters of cells were dispensed into 1,536-well, white, solid-bottom, TC-treated plates (Greiner Bio One) using a multidrop dispenser and incubated at 37 degrees C, 5% CO2, under a humidified atmosphere for 5 hours. Twenty-three nanoliters of compounds and controls (neutral control DMSO or positive control bortezomib at final concentration of 2.3 µM) were subsequently transferred by Kalypsys pintool. For primary screens, the MIPE collection was tested at 11-point dilutions (final concentrations range from 0.78 nM to 46 µM) and the NPC collection at 8-point dilutions (final concentrations range from 0.59 nM to 46 µM). Compounds tested in follow-up screens were assayed at 11-point dilutions. Cells were incubated for 48 hours, followed by addition of 3 µL of CellTiter-Glo (Promega). After a 15 min incubation at room temperature, samples were analyzed for luminescence intensity using a ViewLux High-throughput CCD imager equipped with clear filters.
In the case of Oc1cc(-c2nc(-c3ccccc3)[nH]c2-c2ccncc2)ccc1Cl, the Potency is reported as 18500 nM (active). In the case of CCC[C@@H](C=O)NC(=O)[C@H](CC(C)C)NC(=O)[C@H](CC(C)C)NC(=O)OCc1ccccc1 (Cbz-Leu-Leu-[Nva]-aldehyde), the Potency is reported as 2610 nM (active). For CC(=O)SCC(Cc1ccccc1)C(=O)NCC(=O)OCc1ccccc1 (stereo not given), the Potency was “inactive”. In the case of CC(C)N1[N]C(=C2C=c3cc(O)ccc3=N2)c2c(N)ncnc21, the Potency is reported as 2330 nM (active). For CC(C=CC(=O)NO)=C[C@@H](C)C(=O)c1ccc(N(C)C)cc1, the Potency was 657 nM (active). In the case of C[C@@H](Oc1ccc2[nH]nc(C=Cc3cnn(CCO)c3)c2c1)c1c(Cl)cncc1Cl, the Potency is reported as 2080 nM (active). For CC(=O)N1CCN(c2ccc(OCc3nn(C)c(C)c3-c3cccc4c(CCCOc5cccc6ccccc56)c(C(=O)O)n(Cc5cccnc5)c34)cc2)CC1, the Potency was “inactive”. In the case of COc1ccc(C(C)=O)c(O)c1, the Potency is reported as “inactive”. For Cc1[nH]c(C=C2C(=O)Nc3ccccc32)c(C)c1CCC(=O)O, the Potency was “inactive”. For CN(C)c1ccc(C(=O)NCCCCCCC(=O)NO)cc1, the Potency was 1470 nM (active). In the case of COc1ccc(Nc2cc(-c3cnc(N)nc3)nc(N3CCOCC3)n2)cn1, the Potency is reported as 9270 nM (active). With COC(=O)C1C2CC3c4[nH]c5cc(OC)ccc5c4CCN3CC2CC(OC(=O)c2cc(OC)c(OC)c(OC)c2)C1OC (stereo not given) the Potency was 20800 nM (active). For N#CNC(=NCCCCCCOc1ccc(Cl)cc1)Nc1ccncc1, the Potency was 293 nM (active). With Cc1cnc(Nc2ccc(CN3CCOCC3)cc2)nc1Nc1cccc(S(=O)(=O)NC(C)(C)C)c1 the Potency was 4650 nM (active). For CCS(=O)(=O)Nc1ccc2[nH]c(O)c(C(=Nc3ccc(CN4CCCCC4)cc3)c3ccccc3)c2c1, the Potency was 522 nM (active). For C[C@H]1[C@@H](OC(=O)CCC(=O)O)O[C@@H]2O[C@@]3(C)CC[C@@H]4[C@H](C)CC[C@@H]1[C@@]24OO3, the Potency was 13100 nM (active). For CC(C)(O)Cn1c(NC(=O)c2ccc(-c3cn[nH]c3)s2)nc2cc(CN3CCOCC3)ccc21, the Potency was 1170 nM (active). For CC(=O)O[C@H]1C[C@@H]2CC[C@H]3[C@H]4C[C@H]([N+]5(C)CCCCC5)[C@@H](OC(C)=O)[C@@]4(C)CC[C@@H]3[C@@]2(C)C[C@H]1N1CCCCC1, the Potency was “inactive”. With O=C1NC(=O)C(=Cc2ccc3nccc(-c4ccncc4)c3c2)S1 the Potency was 2610 nM (active). With CC[C@@]1([C@@H]2O[C@@H]([C@H]3O[C@@](O)(CO)[C@H](C)C[C@H]3C)C[C@H]2C)CC[C@H]([C@]2(C)CC[C@]3(C[C@H](O)[C@@H](C)[C@@H]([C@@H](C)[C@@H](OC)[C@H](C)C(=O)O)O3)O2)O1 the Potency was 2570 nM (active). For O=C(O)C[C@H](O)C[C@H](O)C=Cc1c(C2CC2)nc2ccccc2c1-c1ccc(F)cc1, the Potency was 1650 nM (active). In the case of O=C(NCc1ccccc1)[C@H](Cc1ccccc1)NC(=O)[C@@H]1O[C@@H]1C(=O)NCCc1ccc(O)cc1, the Potency is reported as “inactive”. In the case of CCOC(=O)C1=C(C)NC(=S)NC1c1cccc(O)c1 (stereo not given), the Potency is reported as 20800 nM (active). With CO[C@@H]1[C@@H](O)[C@H](O)[C@@H](n2c3c(Cl)cccc3c3c4c(c5c6cccc(Cl)c6[nH]c5c32)C(=O)NC4=O)O[C@@H]1CO the Potency was 4140 nM (active). In the case of Nc1ncn([C@@H]2O[C@H](CO)[C@@H](O)[C@@H]2O)c(=O)n1, the Potency is reported as 8270 nM (active). With C=CCNC1=C2C[C@@H](C)C[C@H](OC)[C@@H](O)[C@@H](C)C=C(C)[C@H](OC(N)=O)[C@@H](OC)C=CC=C(C)C(=O)NC(=CC1=O)C2=O the Potency was 414 nM (active). In the case of CNC(=O)c1cccc(-c2ccc3c(N4CCOC[C@H]4C)nc(N4CCOC[C@H]4C)nc3n2)c1, the Potency is reported as 261 nM (active). With O=C(C=CC=Cc1ccc2c(c1)OCO2)N1CCCCC1 the Potency was “inactive”. For O=C(Nc1cc2cc[nH]c2cn1)c1ccccc1, the Potency was “inactive”. With NC(=O)Nc1cc(-c2ccc(CN3CCOCC3)cc2)sc1C(N)=O the Potency was 11700 nM (active). With C=CC(=O)Nc1cccc(Nc2nc(NC3CCC(N(C)C)CC3)nc3c2ncn3C(C)C)c1 (stereo not given) the Potency was 5220 nM (active). In the case of COc1cccc2c1C(=O)c1c(O)c3c(c(O)c1C2=O)C[C@@](O)(C(=O)CO)C[C@H]3O[C@H]1C[C@H](N)[C@H](O)[C@H](C)O1, the Potency is reported as 13100 nM (active). With O=C(O)c1ccc(Nc2ncc3c(n2)-c2ccc(Cl)cc2C(c2c(F)cccc2F)=NC3)cc1 the Potency was 4140 nM (active). For COc1cccc2c1C(=O)c1c(O)c3c(c(O)c1C2=O)C[C@@](O)(C(C)=O)C[C@H]3O[C@H]1C[C@H](N)[C@H](O)[C@H](C)O1, the Potency was 7370 nM (active). For CS(=O)(=O)N1CCc2c(-c3cnc(N)nc3)nc(N3CCOCC3)nc21, the Potency was 1850 nM (active). In the case of C=Cc1c(C)c2cc3nc(cc4[nH]c(cc5nc(cc1[nH]2)C(C)=C5CCC(=O)O)c(CCC(=O)OC)c4C)[C@@]1(C)C3=CC=C(C(=O)OC)[C@H]1C(=O)OC, the Potency is reported as “inactive”. For CCC(C(=O)O)C1CCC(C)C(C(C)C(O)C(C)C(=O)C(CC)C2OC3(C=CC(O)[C@@]4(CC[C@](C)(C5CC[C@@](O)(CC)C(C)O5)O4)O3)C(C)CC2C)O1 (stereo not given in full), the Potency was 7370 nM (active). In the case of COc1cc2c(cc1OC)[C@@H]1C(=O)c3ccc4c(c3O[C@@H]1CO2)C=CC(C)(C)O4, the Potency is reported as 329 nM (active). For O=C1NCCc2[nH]c(-c3ccncc3)cc21, the Potency was 2930 nM (active). For O=C1NC(=O)[C@@H](c2cn3c4c(cccc24)CCC3)[C@H]1c1c[nH]c2ccccc12, the Potency was 1170 nM (active).
